Screens: PubChem, several laboratories
Wnt act: Wnt/beta-catenin pathway activators, primary screen, cell-based, plate reader, single point | actives 1.2% (n = 300,000) | activation, % at 9.35 µM | Wnt/beta-catenin reporter cell assay, activator; in the data active = activation above about 30%, passing the limit was not always enough;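 note: 0% = neutral control wells and 100% = positive control wells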
ssDAF-12 act: S. stercoralis DAF-12 nuclear receptor activators, primary screen, cell-based, luminescence, HEK293, GRIP1 co-expression, lit1-tk-luc; AID 652126, 2013; HEK293 ssDAF-12/GRIP1 lit1-tk-luc reporter; % of 3 µM dafachronic acid response; actives 1% (n = 370,000); activation, % at 6.8 µM;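 active = activation above the mean over all tested compounds plus 3 SD, cut at about 0.9% in these data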;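 note: 0% = DMSO-only wells and 100% = 3 µM delta7-dafachronic acid wells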
hcDAF12 agonist: H. contortus DAF-12 nuclear receptor activators, primary screen, cell-based, luminescence, HEK293, lit1-tk-luc reporter | HEK293 hcDAF-12 lit1-tk-luc reporter; 0% DMSO, 100% Δ7-dafachronic acid | activation, % at 6.8 µM | actives 1.4% (n = 370,000) | AID 652067, 2013;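 active = activation above the mean of all tested compounds plus 3 SD, cut at about 5.5% in these data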;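 note: 100% = response to 3 µM Δ7-dafachronic acid high control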
hgDAF12 agonist: H. glycines DAF-12 receptor agonists, primary screen, cell-based, luminescence, HEK293, GAL4 fusion, UAS-luciferase | HEK293 GAL4-hgDAF12 UAS-luciferase reporter, agonist luminescence; normalized to butyrate control | actives 1.8% (n = 370,000) | Nuclear hormone receptor DAF-12 (Heterodera glycines), GAL4 fusion | activation, % at 6.8 µM | AID 687014, 2013;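 active = activation above a cutoff set at the mean of all screened compounds plus 3 SD, cut at about 10% in these data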;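 note: 0% = DMSO wells and 100% = sodium butyrate wells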
esBAF inh: Bmi1 luciferase reporter increase in mESCs, primary screen, esBAF inhibitor project, mouse ES cells, Bmi1 luciferase knock-in, single point; actives 2% (n = 350,000); 24 h; 100% = twice the neutral-well signal; reporter increase, % at 12.5 µM; in the data active = activation above about 40%;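 note: 0% = median of the plate's neutral control wells and 100% = double that signal; a rise in the Bmi1 reporter signal indicates esBAF inhibition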
DAX1 inh: DAX1 (NR0B1) inhibitors on StAR promoter, primary screen, cell-based, luminescence, SF-1 (NR5A1), full-length DAX-1; HEK293T StAR-luciferase reporter, SF-1/DAX-1 repression relief; inhibition, % at 6.8 µM; actives 1.1% (n = 370,000); AID 652010, 2013;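 active = inhibition above the mean over all tested compounds plus 3 SD, cut at about 3.6% in these data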;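 note: 0% = DAX-1 cells with DMSO and 100% = cells lacking DAX-1 with DMSO; higher inhibition means more luminescence from relief of DAX-1 repression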
The depositor's hits bear a star; ? = inconclusive; . = no result given. Hits are enriched below; roughly 4.2% of the tested compounds scored in any of these assays.

SMILES | Wnt act | ssDAF-12 act | hcDAF12 agonist | hgDAF12 agonist | esBAF inh | DAX1 inh
C/C(=N/NC(=O)c1cccs1)c1ccc(NC(=O)COc2ccc(Cl)cc2)cc1 | . | 0 | 4 | 12* | 50* | 2
COc1cccc(/C(C)=N/NC(=O)c2ccc(N(C)C)cc2)c1 | . | -1 | 0 | 3 | 53* | 0
Cc1ccccc1-c1nc(-c2ccc(NC(=O)c3cccs3)cc2)no1 | 17 | -1 | 3 | 8 | 51* | 0
c1ccc(CSCc2cn3ccccc3n2)cc1 | 19 | 0 | 3 | 13* | 70* | 1
Cc1ccc(/C=C/c2nnc(-c3ccc(C)cc3)o2)cc1 | . | -1 | 1 | 2 | 12 | 1
COc1ccc(C2NN=C(c3ccc(C)cc3)S2)cc1 (configuration not stated) | 29 | 0 | 4 | 10 | 27 | 2
CCN(CC)c1cc(-c2ccccc2)ncn1 | . | -1 | -1 | -1 | . | 0
CCCCOc1ccc(-c2ncc(Cl)cn2)cc1 | -2 | -1 | 4 | 2 | 86* | 1
CCCc1cc(=O)oc2cc(OCc3ccc(C(=O)O)cc3)ccc12 | 5 | -1 | 1 | 3 | 53* | 0
CO[C@@H]1CN(C)C(=O)c2cc(NS(=O)(=O)c3cn(C)cn3)ccc2OC[C@H](C)N(C)C[C@@H]1C | . | . | . | . | 2 | .
CCc1nnc(NC(=O)c2sc3nc4cc(C)ccc4cc3c2N)s1 | . | 0 | -1 | 1 | 49* | 0
Cc1cc(C(=O)OCC(=O)Nc2c(F)cccc2F)c(C)n1-c1ccccc1 | 14 | -1 | -1 | 5 | 48* | -2
C#CCN1C(=O)S/C(=C\c2ccc(-c3ccc(Cl)c(C(=O)O)c3)o2)C1=O | 31* | -1 | 0 | 4 | 38 | 0
O=C(Nc1ccc(CN2CCOCC2)cc1)c1ccco1 | 15 | 0 | 5.6* | 7 | 0 | 2
O=C(NNC(=O)c1ccccc1F)c1cccc(-n2cccc2)c1 | -3 | -1 | -1 | 4 | 45* | 3.7*
CC(=O)c1ccc(NC(=O)c2cc(CC(C)C)on2)cc1 | 28 | -1 | 2 | 2 | 35 | 0
C[C@@H]1CN([C@@H](C)CO)C(=O)c2cccc(NC(=O)C3CCCCC3)c2O[C@H]1CN(C)S(C)(=O)=O | . | . | . | . | 7 | .
Cc1cc(C)c(C#N)c(N2CCSCC2)n1 | 62* | -1 | 1 | -3 | -8 | 0
Cc1ccc(SCCC(=O)N2CCC(C)CC2)cc1 | ? | 0 | 2 | 9 | 59* | 1
Cn1cc(CCNC(=O)CCc2nnc(CCCCc3ccccc3)o2)cn1 | 3 | -2 | -2 | 12* | . | 0
COc1ccc(Cl)cc1NC(=O)COC(=O)Cc1cc(OC)c(OC)c(OC)c1 | -2 | 2.8* | 0 | 0 | -5 | -1
C[C@H](CO)N1C[C@H](C)[C@H](CN(C)CC2CCCCC2)Oc2ccc(NC(=O)c3ccncc3)cc2C1=O | . | . | . | . | -6 | .
COc1cccc(-c2cc(NC=O)c3ncc(-c4ccc(C(C)=O)cc4)n3c2)c1 | . | 0 | 5 | 11* | 1 | -5
Clc1ccc(-c2ccc(CN3CCCCC3)o2)cc1 | 2 | -1 | 1 | 4 | 11 | 1
CCOc1cc(C(=O)NCCCNC(=O)c2cc(OCC)c(OCC)c(OCC)c2)cc(OCC)c1OCC | 1 | -2 | -2 | 0 | . | 0
SMILES | Wnt act | ssDAF-12 act | hcDAF12 agonist | hgDAF12 agonist | esBAF inh | DAX1 inh
C#CCN1C(=O)S/C(=C/C=C/c2ccc(N(C)C)cc2)C1=O | 45* | 0 | 4 | 13* | 79* | 2
C[C@@H]1CN([C@H](C)CO)S(=O)(=O)c2ccc(C#CC3(O)CCCC3)cc2O[C@H]1CN(C)C(=O)Cc1cccnc1 | . | . | . | . | 1 | .
CC(C)NC(=O)Nc1ccc2c(c1)C(=O)N([C@@H](C)CO)C[C@H](C)[C@@H](CN(C)S(=O)(=O)c1cn(C)cn1)OCCCC[C@@H](C)O2 | . | . | . | . | -4 | .
Cc1ccc(N(CC(=O)N/N=C/c2cccc(Br)c2)S(C)(=O)=O)cc1 | -2 | 1.4* | 4 | 4 | . | 0
CCCc1cn(CC[C@H]2CC[C@@H](NS(=O)(=O)c3ccccc3Cl)[C@H](CO)O2)nn1 | . | . | . | . | 0 | .
O=C(Nc1ccncc1)Nc1cccc(Cl)c1 | 1 | -1 | 0 | 1 | 4 | -2
CCCC#Cc1ccc2c(c1)O[C@@H](CN(C)C(=O)C1CCCCC1)[C@@H](C)CN([C@@H](C)CO)S2(=O)=O | . | . | . | . | 22 | .
COc1ccc(-c2cn(Cc3ccc(C(=O)c4ccccc4)cc3)nn2)cc1 | ? | -1 | 2 | 1 | . | 0
Cc1noc(C)c1NC(=O)Nc1cccc2c1O[C@@H](CN(C)C(=O)Nc1ccc(F)cc1)[C@@H](C)CN([C@@H](C)CO)C2=O | . | . | . | . | 3 | .
Clc1ccc(-c2cnc3cccnn23)cc1 | 0 | 0 | 3 | 8 | 50* | 1
C[C@@H]1CN([C@@H](C)CO)C(=O)c2cc(-c3cccc(F)c3)cnc2O[C@@H]1CN(C)C(=O)C1CCCCC1 | . | . | . | . | 2 | .
COc1ccc(C(=O)NC(=S)NC(C)C)cc1Br | . | -1 | 2 | 0 | 63* | 0
COc1ccccc1NC(=O)C(=O)NCCC1CCCCN1S(=O)(=O)c1ccccc1 (configuration not stated) | 0 | -1 | -1 | 1 | -5 | -2
Cc1cccc(-n2c(C)cc(/C=N\NC(=O)c3ccco3)c2C)c1 | -2 | -1 | 2 | 10 | . | 2
COC(=O)C[C@@H]1C=C[C@H](NS(=O)(=O)c2ccccc2F)[C@H](CO)O1 | . | . | . | . | -1 | .
COc1ccc(S(=O)(=O)Nc2ccc3c(c2)C(=O)N([C@@H](C)CO)C[C@@H](C)[C@H](CN(C)C(=O)Nc2ccc(F)cc2)O3)cc1 | . | . | . | . | -2 | .
CC(=O)c1ccc2noc(-c3ccc(C)cc3)c2c1 | 0 | -1 | 0 | 3 | . | 0
CCc1ccc(-c2csc3ncn(CC)c(=O)c23)cc1 | -2 | 18* | -1 | -3 | . | 0
N#Cc1ccsc1NC(=O)CN1C(=O)NC2(CCCC2)C1=O | 8 | 1 | 4 | 5 | 45* | 2
COc1ccccc1/C=C/C=N/n1c(-c2ccccn2)n[nH]c1=S | 24 | -1 | 5.6* | 5 | 56* | 1
c1ccc(OCCOc2ncnc3ccccc23)cc1 | . | -1 | 0 | 11* | 51* | 1
COCCCNC(=S)NNC(=S)Nc1ccccc1 | 42* | 0 | 3 | 8 | . | 1
CCOC(=O)C1(Cc2cccc(Cl)c2)CCCN(C(=O)c2cc(C)on2)C1 (configuration not stated) | 13 | -1 | -1 | 4 | 53* | 0
